For 113 compounds, inhibition results are on record in PubChem BioAssay AID488890 (Southern Research Specialized Biocontainment Screening …, 2010).

The whole screen tested about 320,000 compounds, of which about 1,300 (0.41%) were called active. Inconclusive results (about 3%) are left out. No rule for the calls is given here. A selection follows. Potency and affinity values are given separately.

The test can be described thus: growth inhibition of non-replicating M. tuberculosis (AID 488890).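 Also: plate controls were DMSO cells for no effect and high antibiotic wells for full effect.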 The following applies: Mycobacterium tuberculosis non-replicating, at 25 µM, stronger effect = higher value.
As a reminder, the inhibition is the drop in the measured response relative to a control, in per cent. `CCn1cc(/C=C(\NC(=O)c2ccccc2F)C(=O)NCCCn2ccnc2)c2ccccc21`: the inhibition is 14.8%.

Take `COc1ccc(NC(=O)CSc2nc(-c3ccco3)nc3cc(=O)[nH]n23)cc1Cl`: the inhibition amounted to 14.5%.

Consider `CCCN(Cc1nnc(-c2ccccc2Cl)o1)C(=O)c1ccc(C)c(S(=O)(=O)N2CCOCC2)c1`, for which the inhibition is -1.62%.

On to `CC(=O)C[C@@H](O)CC(=O)[C@@H]1OC(=O)CCCCCCCc2ccccc21`, for which the inhibition is 4.28%.

Turning to `Cc1ccc(C(=O)Nc2scc(-c3ccccc3)c2C(=O)O)cc1`, the inhibition worked out at 67.7%.

With `CCOC(=O)c1c(C)[nH]c(C=O)c1Cc1cccc(Cl)c1`, the inhibition is 22.5%.

Regarding `NC(=O)c1ccccc1NC(=S)NC(=O)c1ccc(Br)o1`, the inhibition was 13.4%.

For `Cc1ccc(OCC(=O)Nc2ccncc2)cc1`, the inhibition is 76.7%.

For `O=C(COc1ccc([N+](=O)[O-])cc1)N/N=C/c1ccccn1`, the inhibition worked out at 64.7%.

Turning to `Cc1cc(OCC(=O)Nc2ccncc2)cc(C)c1Br`, the inhibition is 62.5%.

Regarding `O=C(CNc1ccc2ccccc2c1)N/N=C/c1ccccn1`, the inhibition came to 56.7%.

Regarding `Cc1cc(OCC(=O)Nc2ccncc2)c(C)cc1Br`, the inhibition is 68%.

Consider `Cc1cc(C)cc(OCC(=O)Nc2ccncc2)c1`, for which the inhibition was found to be 2.54%.

On to `COC(=O)COc1ccc(/C=N/NC(=O)c2ccc(N(Cc3ccccc3)S(C)(=O)=O)cc2)cc1`, for which the inhibition amounted to 64.2%.

For the compound `CCn1c(SCc2cccnc2)nnc1-c1c[nH]c2ccccc12`, the inhibition was -5.65%.

For `CC(=O)N1CCCc2cc(S(=O)(=O)NCCC3=CCCCC3)ccc21`, the inhibition worked out at 17.1%.

In the case of `CCOC(=O)c1ccc(CNCc2ccc(Br)cc2)cc1`, the inhibition stood at 43.5%.

For the compound `CC(=O)NCC(=O)OCC(=O)c1ccc(Br)cc1`, the inhibition came to 27.9%.

In the case of `O=C(CCCCN1CCCCC1)c1ccccc1`, the inhibition was -7.7%.

With `CC(C)COc1ccc(C(=O)OCCN2CCCCC2)cc1`, the inhibition is 13.8%.

As for `COc1ccc(C(=O)CN2CCCCC2)cc1`, the inhibition is -2.71%.

As to `CCC(=O)c1ccc(OCC(O)CN2CCCCC2)cc1` (stereo not drawn), the inhibition came to 9.06%.

Consider `CC(C)Oc1ccc(OCCCN2CCCCCC2)cc1`, for which the inhibition turned out to be 35.7%.

`O=C(CCN1CCCCC1)Nc1ccccc1`: the inhibition is -3.98%.

Take `COc1ccc(C(=O)OCCN2CCCCC2)cc1`: the inhibition came out at 4.85%.

As to `O=C(CN1CCCCC1)c1ccc(OC(F)F)cc1`, the inhibition was -4.47%.

Regarding `COCCC1CCCCN1C(=O)c1cc(COc2ccc(C)nc2)on1` (stereo not drawn), the inhibition was -7.63%.

Turning to `Cc1csc(=Nc2c(C)n(C)n(-c3ccccc3)c2=O)n1Cc1ccccc1`, the inhibition is -1.63%.

Consider `NC(=O)c1ccsc1NC(=O)COC(=O)c1ccc(Cl)c(N)c1`, for which the inhibition is -0.17%.

For the compound `COc1ccc(C)cc1NC(=O)CCC(=O)Nc1nnc(C2CCCCC2)s1`, the inhibition was determined as 0.87%.

In the case of `CCN(CC1CCCN(CCc2cccc(OC)c2)C1)C(=O)c1ccoc1C` (stereo not drawn), the inhibition was -3.45%.

Consider `Cc1cc(NC(=O)CSc2nnc(-c3ccc(S(=O)(=O)N4CCCC4)cc3)n2C)no1`, for which the inhibition is -6.04%.

On to `O=C(Nc1cc(S(=O)(=O)N2CCCCCC2)ccc1OCC(F)(F)F)c1cnccn1`, for which the inhibition was 9.9%.

`Cn1c(=O)[nH]c2nncnc2c1=O`: the inhibition turned out to be 12.4%.

Turning to `CCCCn1c(N)c(N(CCC(C)C)C(=O)COC(=O)c2cccnc2Cl)c(=O)[nH]c1=O`, the inhibition amounted to 17.4%.

With `CC(=O)Nc1ccc(S(=O)(=O)NCC(=O)NCCc2ccc(S(N)(=O)=O)cc2)cc1`, the inhibition was -0.25%.

Take `O=C(N=C1N=C2C=CC(Br)=CN2Cc2ccccc21)c1ccc([N+](=O)[O-])cc1[N+](=O)[O-]`: the inhibition is 61.8%.

Regarding `CCOc1ccc(NC(=O)CCN2CCCCC2)cc1`, the inhibition was -37.2%.

With `CCOc1ccc(OCCN2CCCCC2)cc1`, the inhibition came out at 8.17%.

For the compound `O=C(CSc1nnc(Cn2nnc3ccccc32)o1)Nc1cccc(Cl)c1`, the inhibition is 3.51%.

For the compound `N#CCO/N=C(\c1ccccc1)c1ccncc1`, the inhibition amounted to 0.55%.

With `O=c1oc2ccccc2c(Nc2cccc3ccccc23)c1[N+](=O)[O-]`, the inhibition turned out to be 21.2%.

`O=c1oc2ccccc2c(Nc2ccc(O)cc2)c1[N+](=O)[O-]`: the inhibition came to 35.3%.

Regarding `COc1ccc(S(=O)(=O)N2CCN(C)CC2)cc1C`, the inhibition came out at 0.44%.

In the case of `N#Cc1ccsc1NC(=O)C1CC(=O)N(Cc2ccccc2)C1` (stereo not drawn), the inhibition stood at 50.7%.

For the compound `Cc1nn(CC(=O)N2CCc3ccccc3C2)c(C)c1Cl`, the inhibition was 10.6%.

Take `CCOC(=O)c1c(NC(=O)CCN2CCOCC2)sc(C)c1-c1ccccc1`: the inhibition was 55.4%.

In the case of `CCOC(=O)c1c(NC(=O)CN2CCOCC2)sc(C(=O)NC)c1C`, the inhibition was -15.7%.

For the compound `O=C(Nc1ncc2c(n1)-c1ccccc1OC2)c1ccc(Cl)cc1`, the inhibition came to 75.5%.

On to `O=C(Nc1ncc2c(n1)-c1ccccc1OC2)c1ccccc1Cl`, for which the inhibition stood at 13.6%.

For `COc1ccc(C(CNC(=O)c2cccc(S(=O)(=O)NCc3ccccc3)c2)N(C)C)cc1` (stereo not drawn), the inhibition was -0.497%.

With `O=C(NCc1ccc2c(c1)OCO2)c1ccc(Br)s1`, the inhibition turned out to be 70.4%.

`O=C(NCc1ccc2c(c1)OCO2)c1c(Cl)cccc1Cl`: the inhibition turned out to be 3.82%.

For the compound `CC(C)(C)OC(=O)[C@H](Cc1ccccc1)NC(=O)c1nc[nH]c1C(=O)N1CCNCC1`, the inhibition came to 9.16%.

Turning to `Cc1ccc(NC(=O)C2(c3ccc([N+](=O)[O-])cc3)CCCC2)cc1`, the inhibition came to 56.9%.

For the compound `CCOC(=O)C1CCN(c2c(-c3ccccc3)c3cc(Cl)ccc3[nH]c2=O)CC1`, the inhibition is -6.2%.

Turning to `CN(Cc1ccccc1)C(=O)c1[nH]cnc1C(=O)N[C@@H](Cc1ccccc1)C(=O)OC(C)(C)C`, the inhibition was 57.5%.

Turning to `CC(C)Cc1cc(C(=O)Nc2cc(Cl)ccc2Cl)no1`, the inhibition was 75.3%.

On to `CC(C)Cc1cc(C(=O)Nc2ccc3c(c2)OCO3)no1`, for which the inhibition turned out to be 79%.

With `COc1ccc(NC(=O)c2cc(CC(C)C)on2)cc1OC`, the inhibition worked out at 27.3%.

`CSc1ccccc1NC(=O)c1cc(CC(C)C)on1`: the inhibition came to 77.5%.

As to `COc1ccc(NC(=O)c2ccc(NC(=O)c3cccs3)cc2)cc1`, the inhibition stood at 17.2%.

Turning to `Cc1ccc(S(=O)(=O)N(C)/N=C2/C(=O)N(CC(=O)O)c3ccccc32)cc1`, the inhibition is -9.17%.

For the compound `CC/C(=N\NC(=O)Nc1ccccc1)c1c(O)n(Cc2ccccc2)c(=O)[nH]c1=O`, the inhibition turned out to be 0.07%.

In the case of `O=C(/C=C/c1ccc(Br)cc1)Nc1ccc(S(=O)(=O)Nc2ncccn2)cc1`, the inhibition was determined as 21.5%.

Take `CCOc1ccccc1NC(=O)CCS(=O)(=O)c1cccs1`: the inhibition was 1.98%.

Turning to `C/C(=N\NC(=O)c1cccc(Br)c1)c1cccnc1`, the inhibition is -8.7%.

With `C/C(=N\NC(=O)c1ccccn1)c1ccc(Cl)cc1`, the inhibition came out at 65.9%.

`CCC(CC)=NNC(=O)c1ccccc1OCc1ccc(F)cc1`: the inhibition worked out at 1.96%.

For the compound `O=C(NCc1ccccn1)c1ccccc1OCc1ccc(F)cc1`, the inhibition is -9.24%.

In the case of `C/C(=N\NC(=O)c1cccc(Br)c1)c1ccc(Br)cc1`, the inhibition came out at 5.12%.

With `C/C(=N/NC(=O)c1ccncc1)c1c[nH]c2ccccc12`, the inhibition was determined as 52.8%.

Regarding `C/C(=N/NC(=O)c1ccccn1)c1c[nH]c2ccccc12`, the inhibition turned out to be 53%.

With `C/C(=N/NC(=O)c1ccccn1)c1ccc(O)cc1`, the inhibition is 65.9%.

For the compound `CC(=O)NC(c1ccc(C(C)C)cc1)c1c(O)ccc2ccccc12` (stereo not drawn), the inhibition was -3.1%.

As to `Cc1cc(C)c(S(=O)(=O)N2CCCC(C(=O)N3CCCC3)C2)c(C)c1` (stereo not drawn), the inhibition was -5.37%.

For `CCn1c(=O)n(CC)c2cc(NS(=O)(=O)c3ccccc3)ccc21`, the inhibition amounted to 5.29%.

For the compound `COC(=O)c1c(-c2cccnc2)csc1NC(=O)c1cc(C)on1`, the inhibition came out at 39.4%.

Regarding `CC(C)c1ccc(NC2CCCN(C(=O)CCc3cnn(C)c3)C2)cc1` (stereo not drawn), the inhibition was -5.85%.

`CC(=O)c1sc(NC(=O)CN2C(=O)CCC2=O)nc1C`: the inhibition is -3.51%.

On to `O=c1cc([O-])[n+]2c3n1CCCN3CCC2`, for which the inhibition is -14.7%.

`COc1cc(C(=O)N/N=C(\C)c2ccccn2)cc(OC)c1OC`: the inhibition was determined as 36.9%.

Take `COc1ccc(C(=O)N/N=C(\C)CC(=O)Nc2ccccn2)cc1OC`: the inhibition is -1.08%.

Turning to `CCn1c(SCC(=O)Nc2cc(Cl)ccc2OC)nnc1C1CC1`, the inhibition came out at 1.4%.

For `COc1ccc(NC(=O)COc2nc(N(C)C)nc(N(C)C)n2)cc1`, the inhibition is -4.63%.

Consider `COc1ccc(CCC(=O)NC2CCCN(Cc3ccc(Cl)cc3)C2)cc1OC` (stereo not drawn), for which the inhibition is 7.24%.

For the compound `OCC[C@@H]1C[C@@H](O)[C@H](O)[C@@]2(OCCc3ccccc32)O1`, the inhibition is -1.04%.

Take `COc1cc(OC)cc(C(=O)NNC(=O)C2CCCC2)c1`: the inhibition is -10.6%.

On to `CC(C)N1CCc2c(sc(NC(=O)c3nc4ccccc4s3)c2C(N)=O)C1`, for which the inhibition was determined as 77.9%.

On to `CC(=O)N1CCc2c(sc(NC(=O)C3CC3)c2-c2nc3ccccc3s2)C1`, for which the inhibition worked out at 12.5%.

Take `Cc1cccc(N(CC(=O)NC(C)(C)C)C(=O)CS(=O)CC(=O)Nc2ccc(F)cc2)c1` (stereo not drawn): the inhibition was -8.34%.

Consider `COc1ccc(-c2nnc(SCc3ccc(C(=O)O)cc3)n2N)cc1`, for which the inhibition was -5.97%.

For `COCCSc1nnc(NC(=O)CS(=O)(=O)c2ccccc2)s1`, the inhibition came to 2.87%.

In the case of `O=C(CS(=O)(=O)c1ccccc1)Nc1ncc([N+](=O)[O-])s1`, the inhibition is -8.38%.

For the compound `O=C(CCS(=O)(=O)Cc1ccccc1)Nc1nncs1`, the inhibition stood at 60.5%.

On to `Cc1nnc(NC(=O)CCS(=O)(=O)Cc2ccccc2)s1`, for which the inhibition turned out to be 57.7%.

Regarding `O=C(Cc1csc(Nc2nc(=S)[nH]c3ccccc23)n1)N1CCN(c2cccc(C(F)(F)F)c2)CC1`, the inhibition was -8.89%.

Consider `CC(=O)N(Cc1ccccc1)Cc1nc2sc(C)c(C)c2c(=O)[nH]1`, for which the inhibition was 5.06%.

Regarding `O=C(CN1C(=O)CSc2ccc(S(=O)(=O)N3CCOCC3)cc21)NCCCN1CCCCC1`, the inhibition was -5.81%.

Turning to `Cc1ccc(S(=O)(=O)CC(=O)Nc2ccc(Cl)cn2)cc1`, the inhibition turned out to be 53.5%.

In the case of `COc1ccc([N+](=O)[O-])cc1/C=N/NC(=O)CNC(=O)c1cccc(F)c1`, the inhibition was determined as 23.1%.

Regarding `CSc1nc2sc3c(c2c(=O)[nH]1)CCC(C)C3` (stereo not drawn), the inhibition was -4.35%.

Regarding `CC(C)CCOCc1nc2sc3c(c2c(=O)[nH]1)CCC(C)C3` (stereo not drawn), the inhibition is 27.8%.

For the compound `NC(=O)CCc1c[nH]c2ccccc12`, the inhibition is -20.3%.

On to `O=C(CCc1c[nH]c2ccccc12)NCCc1ccc(Cl)cc1`, for which the inhibition is -0.44%.

In the case of `O=C(Cc1c[nH]c2ccccc12)NCc1ccc(Cl)cc1`, the inhibition was determined as 12.5%.

As for `CC(=O)N[C@@H](Cc1c[nH]c2ccccc12)C(=O)OCc1ccc(C#N)cc1`, the inhibition amounted to 5.82%.

For `O=C(CCCc1c[nH]c2ccccc12)NCc1ccc2c(c1)OCO2`, the inhibition came to 7.12%.

As for `O=C(CCc1c[nH]c2ccccc12)NCc1ccc2c(c1)OCO2`, the inhibition turned out to be 6.21%.

`CCOC(=O)CNC(=O)CSc1ncnc2c1nnn2-c1ccc(F)cc1`: the inhibition was determined as 71.2%.

For `COc1ccc(-c2sccc2C(C)C(=O)O)cc1` (stereo not drawn), the inhibition was found to be 1.98%.

Consider `CCOc1ccc(S(=O)(=O)NCCC(=O)N2CCN(c3ccccc3O)CC2)cc1`, for which the inhibition amounted to 0.02%.

Consider `Cc1cc(C)nc(NS(=O)(=O)c2ccc(NC(=O)c3ccc(S(=O)(=O)N4CCOCC4)cc3)cc2)n1`, for which the inhibition came out at 14.6%.
